For test [1], the system named is Wnt5a (protein binding on small-molecule microarray). Put plainly: small molecules binding Wnt5a protein – biophysical, small-molecule microarray, 635/667 nm fluorescence, primary screen (AID 1142).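 Note: fluorescence read at 667 nm with signal to noise per printed feature.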 The settings on record: 635 nm fluorescence, higher = more signal.
A short description of test [2]: ATP-based viability of Huh7 replicon cells – cell-based, CellTiter-Glo luminescence, basal, 48 h, cytotoxicity control for HCV replication inhibitor project, primary screen (AID 1143).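 Note: Huh7 hepatoma cells carrying a hepatitis C replication reporter with no stimulus; test concentration not given here.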 Particulars: higher = more signal, called active from +8 up or from −8 down. Background: In antiviral work, replicon cells carry a viral genome segment that copies itself.
Test [3] in a line: Pseudomonas biofilm growth suppression – PAO1 strain, BacTiter-Glo luminescence, LB-PBS, primary screen (AID 1144). Particulars: P. aeruginosa PAO1 biofilm, 12 h, higher = more signal.
Test [4] in a line: basal CRE-LacZ reporter activity in PC12 – cell-based, unstimulated, primary screen (AID 1145). The settings on record: no forskolin, luminescence, 4.5 h, higher = more signal, called active from +8 up or from −8 down.
The nature of test [5]: forskolin-driven CRE-LacZ activity in PC12 – cell-based, CRE-LacZ reporter, forskolin-stimulated, primary screen (AID 1146).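 Note: PC12 cells with 6xCRE LacZ reporter stimulated by forskolin 10 µM; beta-galactosidase reporter signal reflecting CREB driven transcription.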 The settings on record: luminescence, 4.5 h, higher = more signal, called active from +8 up or from −8 down.
The target in test [6] is Streptavidin (Streptomyces avidinii) (UniProt P22629). Put plainly: compounds binding control protein streptavidin – biophysical, small-molecule microarray, 635/667 nm fluorescence, artefact control for SMM compound annotation, primary screen (AID 1147).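 Note: signal reflects streptavidin binding to arrayed compounds as a control protein.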 The settings on record: higher = more signal.
A short description of test [7]: probe aInhba binding on compound microarray – biochemical, small-molecule microarray, 635/667 nm fluorescence, primary screen (AID 1148).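 Note: score merges 667nm spot fluorescence with signal-to-noise for antibody binding to printed compounds.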 The settings on record: higher = more signal.
Test [8] deals with Torsin-1A (Homo sapiens) (UniProt O14656). Put plainly: TOR1A wild-type binding on microarray – cell lysate, small-molecule microarray, lysate, 635/667 nm, primary screen (AID 1149). Particulars: COS7 hTOR1A-WT lysate, 635 nm fluorescence, higher = more signal.
The target is the same in test [9]. Put plainly: torsin A mutant lysate binding on microarrays – cell lysate, small-molecule microarray, COS7 lysate, 635/667 nm fluorescence, primary screen (AID 1150).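 Note: score pools 667 nm emission and signal to noise measuring lysate protein binding.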 The settings on record: COS7 hTOR1A mutant lysate, 635 nm fluorescence, higher = more signal.
Test [10] relates to Sonic hedgehog protein (Shh). Put plainly: Sonic hedgehog microarray binding compounds – biochemical, small-molecule microarray, 635/667 nm fluorescence, primary screen (AID 1151).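 Note: Shh protein binding to compounds spotted on small-molecule microarray slides; score combines spot fluorescence intensity with signal-to-noise across triplicate slides.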 Particulars: 635 nm fluorescence, higher = more signal.
The nature of test [11]: optical density shifts of acrAB sulA E. coli – strain DRC41, OD650, 48 h, E. coli filamentation inducer project, primary screen (AID 1152).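 Note: E. coli MC1000 strain DRC41 lacking acrAB efflux pump and sulA.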 Particulars: higher = more signal, called active from +8 up or from −8 down.
Test [12] is described as follows: probe aLefty1 binding on compound microarray – biochemical, small-molecule microarray, 635/667 nm fluorescence, primary screen (AID 1153).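 Note: score merges spot fluorescence with signal-to-noise ratio from the scanned slide images.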 The settings on record: higher = more signal.
The nature of test [13]: plasmodial surface anion channel blockers, osmotic lysis – cell-based, P. falciparum Indochina, OD700, 1 h, primary screen (AID 1154). The settings on record: P. falciparum Indochina infected RBC osmotic lysis, higher = more signal, called active from +8 up or from −8 down.
Test [14] can be described thus: plasmodial surface anion channel blockers, osmotic lysis – cell-based, P. falciparum Indochina, OD700, 2 h, primary screen (AID 1155).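 Note: lysis reports solute entry through the parasite surface anion channel PSAC.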 Particulars: P. falciparum Indochina infected erythrocytes, higher = more signal, called active from +8 up or from −8 down.
A short description of test [15]: changes in parasitized red cell lysis, either direction – P. falciparum Indochina, OD700, 3 h, PSAC antagonist project, primary screen (AID 1156). Particulars: P. falciparum-infected erythrocytes, osmotic lysis, higher = more signal, called active from +8 up or from −8 down.
Test [16] in a line: plasmodial surface anion channel blockers, osmotic lysis – cell-based, P. falciparum Indochina, OD700, 18 h, primary screen (AID 1157). The settings on record: P. falciparum Indochina infected erythrocytes, osmotic lysis OD700, 18 h; higher = more signal, called active from +8 up or from −8 down.
A short description of test [17]: S6 kinase pathway phospho-S6 level changes – cell-based, A549, cytoblot, luminescence, serum-stimulated, primary screen (AID 1158).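 Note: serum-stimulated A549 lung adenocarcinoma cells; signal is phosphorylated S6 detected by cytoblot immunostaining with HRP secondary.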 Particulars: 5 h, higher = more signal.
For test [18], the target named is NADPH oxidase 2 (Homo sapiens) (UniProt P04839). Briefly: compounds shifting NOX2 Amplex Red fluorescence – cell-based, HEK293-NOX2, PMA-stimulated, NOX inhibitor project, primary screen (AID 1159). Note: test concentration not given here. Particulars: 45 min, higher = more signal, called active from +8 up or from −8 down.
The target in test [19] is NADPH oxidase 4 (Homo sapiens) (UniProt Q9NPH5). Briefly: compounds shifting NOX4 Amplex Red fluorescence – cell-based, HEK293-NOX4, tetracycline-induced, NOX inhibitor project, primary screen (AID 1160). The settings on record: HEK293-NOX4, Amplex Red H2O2 fluorescence, 45 min; higher = more signal, called active from +8 up or from −8 down.
Test [20] has as its target NADPH oxidase 5 (Homo sapiens) (UniProt Q96PH1). Briefly: compounds shifting NOX5 Amplex Red fluorescence – cell-based, HEK293-NOX5, NOX inhibitor project, primary screen (AID 1161). The settings on record: HEK293-NOX5, ionomycin, 45 min, higher = more signal.

The record followed here is PubChem BioAssay.

Each structure is given as a SMILES string. Activity calls are given as the source filed them. Unless noted, the rule behind the calls is not given here.

NADPH oxidase 5 (Homo sapiens), sequence (Q96PH1 whole entry, looked up): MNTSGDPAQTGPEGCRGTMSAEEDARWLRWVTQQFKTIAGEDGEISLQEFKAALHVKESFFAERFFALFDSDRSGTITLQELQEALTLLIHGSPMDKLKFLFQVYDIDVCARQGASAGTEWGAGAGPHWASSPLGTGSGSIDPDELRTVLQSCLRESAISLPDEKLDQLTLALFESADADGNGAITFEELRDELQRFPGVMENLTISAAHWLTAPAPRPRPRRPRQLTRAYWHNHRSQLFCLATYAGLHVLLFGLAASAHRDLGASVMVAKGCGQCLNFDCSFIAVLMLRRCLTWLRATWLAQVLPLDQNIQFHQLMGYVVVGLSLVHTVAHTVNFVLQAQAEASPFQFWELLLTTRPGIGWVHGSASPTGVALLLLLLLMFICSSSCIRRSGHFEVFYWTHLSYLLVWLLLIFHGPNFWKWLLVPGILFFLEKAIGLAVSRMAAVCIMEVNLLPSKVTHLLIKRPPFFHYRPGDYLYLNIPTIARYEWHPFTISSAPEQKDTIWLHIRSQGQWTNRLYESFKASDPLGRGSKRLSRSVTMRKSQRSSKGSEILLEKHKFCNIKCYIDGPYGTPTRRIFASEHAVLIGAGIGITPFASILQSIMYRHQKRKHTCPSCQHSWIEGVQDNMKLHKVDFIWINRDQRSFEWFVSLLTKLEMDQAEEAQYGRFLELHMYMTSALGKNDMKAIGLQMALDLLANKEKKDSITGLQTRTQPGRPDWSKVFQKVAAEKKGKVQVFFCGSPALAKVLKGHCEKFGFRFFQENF
NADPH oxidase 4 (Homo sapiens), sequence (Q9NPH5 whole entry, looked up): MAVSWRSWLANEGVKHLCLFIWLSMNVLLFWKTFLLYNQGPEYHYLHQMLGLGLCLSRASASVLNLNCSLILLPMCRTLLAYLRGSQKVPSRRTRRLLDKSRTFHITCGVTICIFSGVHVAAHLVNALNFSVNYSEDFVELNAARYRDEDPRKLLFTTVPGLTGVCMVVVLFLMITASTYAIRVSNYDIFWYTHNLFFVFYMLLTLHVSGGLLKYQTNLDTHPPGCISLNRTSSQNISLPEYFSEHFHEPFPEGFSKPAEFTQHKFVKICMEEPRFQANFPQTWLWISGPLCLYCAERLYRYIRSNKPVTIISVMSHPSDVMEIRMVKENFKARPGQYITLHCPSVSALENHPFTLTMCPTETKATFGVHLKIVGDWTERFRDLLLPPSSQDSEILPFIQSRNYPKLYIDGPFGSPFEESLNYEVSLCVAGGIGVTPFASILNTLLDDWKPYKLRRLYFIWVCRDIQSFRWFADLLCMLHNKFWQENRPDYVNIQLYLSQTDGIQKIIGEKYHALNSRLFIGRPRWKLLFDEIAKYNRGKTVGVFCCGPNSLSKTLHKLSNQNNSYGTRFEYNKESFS
Torsin-1A (Homo sapiens), sequence (O14656 whole entry, looked up): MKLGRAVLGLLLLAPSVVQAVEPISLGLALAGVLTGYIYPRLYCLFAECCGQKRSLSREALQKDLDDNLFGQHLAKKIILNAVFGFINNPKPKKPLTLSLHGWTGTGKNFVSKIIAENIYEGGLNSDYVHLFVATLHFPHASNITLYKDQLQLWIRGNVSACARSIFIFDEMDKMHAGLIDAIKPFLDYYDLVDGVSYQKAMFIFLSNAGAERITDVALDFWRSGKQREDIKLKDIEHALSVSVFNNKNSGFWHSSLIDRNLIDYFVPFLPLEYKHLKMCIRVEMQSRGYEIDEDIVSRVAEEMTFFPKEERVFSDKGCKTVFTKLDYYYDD
NADPH oxidase 2 (Homo sapiens), sequence (P04839 whole entry, looked up): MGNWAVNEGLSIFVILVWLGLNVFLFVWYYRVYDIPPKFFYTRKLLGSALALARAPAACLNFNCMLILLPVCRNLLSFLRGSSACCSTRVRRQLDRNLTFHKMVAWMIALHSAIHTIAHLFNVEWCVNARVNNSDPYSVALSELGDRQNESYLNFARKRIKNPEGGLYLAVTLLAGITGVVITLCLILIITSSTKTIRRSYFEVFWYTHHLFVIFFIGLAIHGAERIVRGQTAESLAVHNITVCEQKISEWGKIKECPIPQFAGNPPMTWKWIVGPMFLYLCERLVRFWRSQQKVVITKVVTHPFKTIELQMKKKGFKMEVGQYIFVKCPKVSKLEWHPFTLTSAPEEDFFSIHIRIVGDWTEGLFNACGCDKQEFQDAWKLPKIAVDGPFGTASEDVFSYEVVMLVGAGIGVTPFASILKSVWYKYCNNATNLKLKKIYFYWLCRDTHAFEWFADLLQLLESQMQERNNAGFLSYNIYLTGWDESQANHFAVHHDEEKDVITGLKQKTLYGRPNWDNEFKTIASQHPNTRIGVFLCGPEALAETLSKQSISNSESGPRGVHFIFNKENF
Streptavidin (Streptomyces avidinii), sequence (P22629 whole entry, looked up): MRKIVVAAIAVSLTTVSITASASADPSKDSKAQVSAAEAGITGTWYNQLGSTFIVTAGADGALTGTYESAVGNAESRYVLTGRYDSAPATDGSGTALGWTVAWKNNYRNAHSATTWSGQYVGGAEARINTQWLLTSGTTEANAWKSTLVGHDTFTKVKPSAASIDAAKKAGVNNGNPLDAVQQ

Consider `COCCOC(=O)N1C(=O)[C@@]2(c3cc(C#CCNC(N)=O)ccc31)[C@H](c1ccccc1OCCO)N1[C@H](c3ccccc3)[C@H](c3ccccc3)OC(=O)[C@H]1[C@@H]2C(=O)NC[C@H](O)c1ccccc1`, for which the composite z-score in test [1] is 0.439; in test [6], 0.903; in [7], -0.0375; in test [8], 0.834; in [9], 0.525; in test [10], 1.87. This compound also had a composite z-score in test [12] of 0.346. For the same compound, the z-score in test [2] is -0.429 (inactive); in [3], -0.209 (inactive); in test [4], -1 (inactive); in test [5], 0.172 (inactive); in test [11] it was 0.369 (inactive); in [13], 2.18 (inactive). The z-score in test [14] is 0.758 (inactive); in test [15], 0.299 (inactive); in [16], 0.751 (inactive); in test [17] it was -0.209; in test [18] it was 1.02 (inactive); in test [19] it was 1.17 (inactive). Further, in test [20], the z-score turned out to be 0.219.
For `CC(c1ccccc1)C(O)C1C=CC2C(=O)N(C)C(=O)C2N1N(c1ccccc1)c1ccccc1` (centres undefined), the composite z-score was 0.156 in test [1]; 0.377 in test [6]; 0.153 in [7]; 0.18 in test [8]; 0.426 in [9]; -0.586 in [10]. This compound also registered a composite z-score in test [12] of 0.391. In addition, the z-score is 0.066 (inactive) in test [2]; -0.131 (inactive) in test [3]; 0.443 (inactive) in [4]; 0.696 (inactive) in test [5]; -1.04 (inactive) in [11]; 1.02 (inactive) in test [13]. Further, the z-score was 0.386 (inactive) in [14]; 0.625 (inactive) in test [15]; 0.777 (inactive) in test [16]; -0.987 in [17]; -0.735 (inactive) in [18]; -0.411 (inactive) in test [19]. In addition, the z-score in [20] was -0.649.
In the case of `C=CCNC(=O)[C@@H]1[C@H]2C(=O)O[C@H](c3ccccc3)[C@H](c3ccccc3)N2[C@H](c2ccc(OCCO)cc2)[C@@]12C(=O)N(C(=O)OCCOC)c1ccc(C#CC3(O)CCCCCC3)cc12`, the composite z-score in test [1] is 0.281; in [6], 0.788; in [7] it was 0.167; in [8], 0.42; in test [9] it was 0.469; in [10], 1.1. This compound also had a composite z-score in [12] of 0.372. The z-score is -6.19 (inactive) in test [2]; -0.87 (inactive) in test [4]; -1.59 (inactive) in [5]; 2.62 (inactive) in test [11]; 5.36 (inactive) in test [13]; 2.14 (inactive) in [14]. The z-score in test [15] was 0.539 (inactive); in test [16] it was 0.761 (inactive); in [17], 3.82; in test [18] it was 1.03 (inactive); in [19] it was 0.845 (inactive); in [20] it was -1.14.
Consider `CCCC=C(CCC)[C@@H](NC(=O)c1ccccc1)c1ccccc1`, for which the composite z-score in test [1] was -0.149; in test [6], 0.405; in test [7], 0.0968; in test [8], -0.106; in [9], -0.0692; in test [10], -0.289. The compound also registered a composite z-score in [12] of 0.221. Moreover, the z-score was -1.26 (inactive) in test [2]; 0.202 (inactive) in test [3]; -0.561 (inactive) in test [4]; 1.28 (inactive) in test [5]; -0.845 (inactive) in test [11]; 1.37 (inactive) in test [13]. Besides, the z-score in test [14] was 0.894 (inactive); in test [15], 0.131 (inactive); in test [16], 0.812 (inactive); in test [17], 0.316; in [18] it was -0.523 (inactive); in test [19] it was 0.304 (inactive). Moreover, the z-score in [20] is 0.895.
As to `COC(=O)C1=CC(c2ccc(CO)cc2)=CC(c2cccs2)N(Cc2cccc(OC(F)(F)F)c2)C=C1C(=O)OC` (centres undefined), the composite z-score in [1] stood at 0.0365; in test [6], 2.29; in test [7], 0.248; in [8], 0.947; in [9], 0.76; in test [10], 0.381. Also, in test [12], the composite z-score is 0.641. Besides, the z-score in [2] is -3.08 (inactive); in test [3], 0.714 (inactive); in [4], 0.0924 (inactive); in test [5], -0.287 (inactive); in test [11], -1.66 (inactive); in test [13], 10.9 (active). Further, the z-score is 1.87 (inactive) in test [14]; 0.615 (inactive) in test [15]; 1.43 (inactive) in test [16]; -0.264 in [17]; -1.76 (inactive) in test [18]; -1.96 (inactive) in test [19]. Besides, the z-score in [20] is -2.87.
